Data reported in PubChem BioAssay AID1159580 (chemical genetic matrix, 2015).
The campaign covered roughly 5,500 compounds. About 2,000 (36%) were called active. Not shown: some 18% with an inconclusive outcome. Cut-off read from the data, not from the text of the source: active = normalized growth mostly below about 0.91 (no sharp cut-off); inconclusive = no clear call, values can overlap the other calls; inactive = mostly above about 0.92. The list shows a part of the results.

Assay: chemical genetic growth profiling, strain panel (AID 1159580);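 note: tested at 20 µM; growth read once vehicle control cultures reached saturation at 30 °C; 1 = growth at the plate median or of vehicle wells; lower values mean less growth of the strain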
Conditions: growth OD

Measured: normalized growth

CC(=O)c1cc(CC=C(C)C)c(O)c(CC=C(C)C)c1
active: S. cerevisiae deletion strains, locus YKR001C, strain vps1, stronger effect = lower value 0.898 | S. cerevisiae deletion strains, locus YLR418C, strain cdc73, stronger effect = lower value 0.758 | S. cerevisiae deletion strains, locus YOR184W, strain ser1, stronger effect = lower value 0.838
inactive: S. cerevisiae deletion strains, locus YJL187C, strain SWE1 (second series), stronger effect = lower value 0.961 | S. cerevisiae deletion strains, locus YJL187C, strain SWE1, stronger effect = lower value 1.01 | S. cerevisiae deletion strains, locus YJR043C, strain POL32, stronger effect = lower value 0.998 | S. cerevisiae deletion strains, locus YKL009W, strain mrt4, stronger effect = lower value 0.947 | S. cerevisiae deletion strains, locus YKL068W, stronger effect = lower value 0.969 | S. cerevisiae deletion strains, locus YKL085W, strain MDH1 (second series), stronger effect = lower value 0.967 | S. cerevisiae deletion strains, locus YKL085W, strain MDH1, stronger effect = lower value 0.967 | S. cerevisiae deletion strains, locus YKL160W, strain elf1, stronger effect = lower value 1 | S. cerevisiae deletion strains, locus YKR026C, strain gcn3, stronger effect = lower value 1.01 | S. cerevisiae deletion strains, locus YKR091W, strain srl3, stronger effect = lower value 1.01 | S. cerevisiae deletion strains, locus YLL001W, strain dnm1, stronger effect = lower value 1 | S. cerevisiae deletion strains, locus YLL026W, stronger effect = lower value 1.01 | S. cerevisiae deletion strains, locus YLL041C, strain sdh2, stronger effect = lower value 1.01 | S. cerevisiae deletion strains, locus YLR027C, strain aat2, stronger effect = lower value 1.01 | S. cerevisiae deletion strains, locus YLR039C, strain RIC1, stronger effect = lower value 0.697 | S. cerevisiae deletion strains, locus YLR058C, strain SHM2, stronger effect = lower value 0.982 | S. cerevisiae deletion strains, locus YLR102C, strain apc9, stronger effect = lower value 0.964 | S. cerevisiae deletion strains, locus YLR221C, strain rsa3, stronger effect = lower value 1 | S. cerevisiae deletion strains, locus YLR258W, strain gsy2, stronger effect = lower value 1.01 | S. cerevisiae deletion strains, locus YLR262C, strain YPT6 (second series), stronger effect = lower value 0.949 | S. cerevisiae deletion strains, locus YLR262C, strain YPT6, stronger effect = lower value 0.747 | S. cerevisiae deletion strains, locus YLR268W, strain sec22, stronger effect = lower value 0.924 | S. cerevisiae deletion strains, locus YLR320W, strain mms22, stronger effect = lower value 1.01 | S. cerevisiae deletion strains, locus YLR330W, strain CHS5, stronger effect = lower value 0.923 | S. cerevisiae deletion strains, locus YLR342W, strain FKS1 (second series), stronger effect = lower value 1.03 | S. cerevisiae deletion strains, locus YLR342W, strain FKS1, stronger effect = lower value 1.02 | S. cerevisiae deletion strains, locus YLR357W, strain rsc2, stronger effect = lower value 1.04 | S. cerevisiae deletion strains, locus YLR370C, strain arc18, stronger effect = lower value 1 | S. cerevisiae deletion strains, locus YLR371W, strain rom2, stronger effect = lower value 0.968 | S. cerevisiae deletion strains, locus YLR384C, strain iki3, stronger effect = lower value 1.01 | S. cerevisiae deletion strains, locus YML016C, strain PPZ1, stronger effect = lower value 0.992 | S. cerevisiae deletion strains, locus YML032C, strain rad52, stronger effect = lower value 0.988 | S. cerevisiae deletion strains, locus YML120C, strain ndi1, stronger effect = lower value 0.997 | S. cerevisiae deletion strains, locus YML124C, strain tub3, stronger effect = lower value 0.965 | S. cerevisiae deletion strains, locus YMR058W, strain fet3, stronger effect = lower value 1.01 | S. cerevisiae deletion strains, locus YMR078C, strain ctf18, stronger effect = lower value 0.962 | S. cerevisiae deletion strains, locus YMR125W, strain sto1, stronger effect = lower value 1.02 | S. cerevisiae deletion strains, locus YMR129W, stronger effect = lower value 1.01 | S. cerevisiae deletion strains, locus YMR205C, strain PFK2, stronger effect = lower value 1.01 | S. cerevisiae deletion strains, locus YMR223W, strain ubp8, stronger effect = lower value 0.951 | S. cerevisiae deletion strains, locus YMR231W, strain pep5, stronger effect = lower value 1.01 | S. cerevisiae deletion strains, locus YMR307W, strain GAS1, stronger effect = lower value 0.833 | S. cerevisiae deletion strains, locus YNL067W, strain RPL9B, stronger effect = lower value 0.925 | S. cerevisiae deletion strains, locus YNL071W, strain lat1, stronger effect = lower value 1.01 | S. cerevisiae deletion strains, locus YNL128W, strain TEP1, stronger effect = lower value 0.917 | S. cerevisiae deletion strains, locus YNL153C, strain GIM3, stronger effect = lower value 0.985 | S. cerevisiae deletion strains, locus YNL209W, strain ssb2, stronger effect = lower value 1.01 | S. cerevisiae deletion strains, locus YNL233W, strain BNI4, stronger effect = lower value 0.953 | S. cerevisiae deletion strains, locus YNL248C, strain rpa49, stronger effect = lower value 1.01 | S. cerevisiae deletion strains, locus YNL250W, strain rad50, stronger effect = lower value 0.979 | S. cerevisiae deletion strains, locus YNL271C, strain bni1, stronger effect = lower value 0.962 | S. cerevisiae deletion strains, locus YNL298W, strain CLA4, stronger effect = lower value 0.979 | S. cerevisiae deletion strains, locus YNL307C, strain MCK1, stronger effect = lower value 0.955 | S. cerevisiae deletion strains, locus YNL322C, strain KRE1 (second series), stronger effect = lower value 1.01 | S. cerevisiae deletion strains, locus YNR049C, strain mso1, stronger effect = lower value 1.01 | S. cerevisiae deletion strains, locus YNR052C, strain pop2, stronger effect = lower value 0.989 | S. cerevisiae deletion strains, locus YOL006C, strain TOP1, stronger effect = lower value 0.75 | S. cerevisiae deletion strains, locus YOL012C, strain htz1 0.849 | S. cerevisiae deletion strains, locus YOL147C, strain pex11, stronger effect = lower value 0.981 | S. cerevisiae deletion strains, locus YOR001W, strain rrp6, stronger effect = lower value 1.02 | S. cerevisiae deletion strains, locus YOR061W, strain CKA2, stronger effect = lower value 0.978 | S. cerevisiae deletion strains, locus YOR069W, strain VPS5, stronger effect = lower value 0.986 | S. cerevisiae deletion strains, locus YOR070C, strain gyp1, stronger effect = lower value 1.02 | S. cerevisiae deletion strains, locus YOR080W, strain dia2, stronger effect = lower value 1.02 | S. cerevisiae deletion strains, locus YOR083W, strain WHI5, stronger effect = lower value 1 | S. cerevisiae deletion strains, locus YOR106W, strain vam3, stronger effect = lower value 0.995 | S. cerevisiae deletion strains, locus YOR136W, strain idh2, stronger effect = lower value 0.973 | S. cerevisiae deletion strains, locus YOR144C, strain elg1, stronger effect = lower value 0.981 | S. cerevisiae deletion strains, locus YOR265W, strain rbl2, stronger effect = lower value 1.02 | S. cerevisiae deletion strains, locus YOR270C, strain vph1, stronger effect = lower value 0.949 | S. cerevisiae deletion strains, locus YOR290C, strain snf2, stronger effect = lower value 1.02 | S. cerevisiae deletion strains, locus YOR316C, strain cot1, stronger effect = lower value 0.979 | S. cerevisiae deletion strains, locus YPL051W, strain arl3, stronger effect = lower value 1.01 | S. cerevisiae deletion strains, locus YPL078C, strain atp4, stronger effect = lower value 1.01 | S. cerevisiae deletion strains, locus YPL106C, strain sse1, stronger effect = lower value 1.06 | S. cerevisiae deletion strains, locus YPL240C, strain hsp82, stronger effect = lower value 1.02 | S. cerevisiae deletion strains, locus YPL241C, strain CIN2, stronger effect = lower value 0.974 | S. cerevisiae deletion strains, locus YPR119W, strain clb2, stronger effect = lower value 0.987 | S. cerevisiae deletion strains, locus YPR141C, strain kar3, stronger effect = lower value 0.97 | S. cerevisiae deletion strains, locus YPR163C, strain tif3, stronger effect = lower value 0.952 | S. cerevisiae deletion strains, locus YPR167C, strain met16, stronger effect = lower value 0.974 | S. cerevisiae deletion strains, strain wtn01, stronger effect = lower value 0.908 | S. cerevisiae strains, strain wild type, stronger effect = lower value 0.957
